# Screens: PubChem, National Center for Advancing Translational Sciences (NCATS)
# G9a inh: inhibitors of human histone lysine methyltransferase G9a; G9a H3K9 monomethylation, AlphaScreen, 2 h; Q96KQ7; 350,000 tested, 8.8% active; Potency, µM (top dose mostly 102 µM), inactives show at the highest dose activity, negative = inhibition, most hits filed as inhibitors; also: potency is read from the fitted curve at half-maximal effect; % is scaled to controls: 0 for no effect and ±100 for the full control effect; nearly all actives have a fitted effect of over 75% in size
# Target sequence (Q96KQ7 913-1193 limits assumed): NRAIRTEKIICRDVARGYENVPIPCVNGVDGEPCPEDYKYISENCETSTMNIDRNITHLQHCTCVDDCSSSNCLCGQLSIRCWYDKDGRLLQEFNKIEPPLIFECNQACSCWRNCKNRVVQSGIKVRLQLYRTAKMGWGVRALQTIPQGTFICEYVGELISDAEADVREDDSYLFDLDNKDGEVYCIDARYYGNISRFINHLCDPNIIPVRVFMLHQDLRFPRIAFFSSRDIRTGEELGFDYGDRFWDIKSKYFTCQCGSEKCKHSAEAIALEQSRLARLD
#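 Compounds were preincubated with 20 nM G9a for 15 min, after which biotinylated H3K9 peptide (500 nM) and SAM (20 uM) started a 2 h room-temperature reaction. Monomethylated product was quantified by antibody-based AlphaScreen chemiluminescence.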
# BAZ2B block: blocks human BAZ2B. AID 504333. AlphaScreen BAZ2B-H3K14Ac peptide displacement. 360,000 tested, 4.4% active. Q9UIF8. Potency, µM (doses to about 114 µM), inactives show top-dose activity change, negative = inhibition, usual class: inhibitors; also: potency is read from the fitted curve at half-maximal effect; % is scaled to controls: 0 for no effect and ±100 for the full control effect; nearly all actives have a fitted effect of over 60% in size
#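 BAZ2B 50 nM plus b-H3(5-23)K14Ac 50 nM, PBS pH 7.4/0.01% Tween-20, 30 min RT; compound added (max 110 uM), 30 min RT; streptavidin donor/Ni-chelate acceptor beads 10 ug/mL final, 20 min dark; AlphaScreen read.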
# CtBP-E1A blk: inhibitors of CtBP/E1A interaction; 340,000 tested, 0.49% active; AID 651724; AlphaScreen GST-E1A/His-CtBP binding, 1536-well; hits give low values; activity change, % (concentration not given with the values); in the data active = activity change below about -65%; inconclusive = mostly about -30% to -63%; also: % is scaled to controls: 0 for no effect and ±100 for the full control effect
#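 Protein mix (5X: 125 nM each GST-E1A, His-CtBP) was incubated with pinned compound 2 h at 37 deg C in dark, in 50 mM Tris pH 8.0 buffer with 300 mM NaCl. Glutathione donor and nickel acceptor beads followed; AlphaScreen signal read after 1 h.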
# JMJD2A Tudor inh: blocks the human JMJD2A Tudor domain | AlphaScreen JMJD2A-Tudor / H3K4me3 peptide binding | Potency, µM (series often up to 114 µM), inactives show at the top dose activity change, negative = inhibition, hits mostly inhibitors | 390,000 tested, 4.4% active; also: potency is read from the fitted curve at half-maximal effect; % is scaled to controls: 0 for no effect and ±100 for the full control effect; nearly all actives have a fitted effect of over 50% in size
# HP1b chromo inh: blocks HP1-beta chromodomain binding to methylated histone tails | P83916 | AlphaScreen HP1-beta / biotin-H3K9me3 peptide binding | Potency, µM (doses to about 114 µM), for the others: at the highest dose activity change, negative = inhibition, hits mostly inhibitors | 390,000 tested, 0.56% active | AID 540317; also: potency is read from the fitted curve at half-maximal effect; nearly all actives have a fitted effect of over 70% in size
# Target sequence (P83916 whole entry, looked up): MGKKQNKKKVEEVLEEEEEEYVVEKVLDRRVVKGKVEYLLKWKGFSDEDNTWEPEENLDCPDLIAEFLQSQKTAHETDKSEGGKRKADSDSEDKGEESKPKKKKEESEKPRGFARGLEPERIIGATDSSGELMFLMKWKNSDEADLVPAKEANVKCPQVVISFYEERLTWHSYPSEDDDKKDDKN
#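 AlphaScreen: HP1-beta (50 nM) preformed 30 min with biotin-H3(1-18)K9me3 peptide (50 nM) in PBS pH 7.4, 0.01% Tween-20. Compound added for 30 min at RT, then streptavidin donor/nickel chelate acceptor beads (10 ug/mL) for 30 min.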
# Six1-Eya2 inh: Six1/Eya2 interaction inhibition | Q15475+O00167 | AlphaScreen GST-Six1/His-Eya2 binding, biochemical; hits give low values | activity change, % (no concentration beside the values) | 360,000 tested, 0.56% active | AID 651725; in the data active = activity change below about -65%; inconclusive = mostly about -30% to -63%; also: % is scaled to controls: 0 for no effect and ±100 for the full control effect
#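 Six1/Eya2 binding was read as AlphaScreen signal after compounds were pinned into GST-Six1 plus His-tagged Eya2 (5X stock 250/500 nM) in pH 8.0 Tris/NaCl/TCEP buffer, beads added, then incubated 1 h, 37 C, dark.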
# An asterisk follows results filed as active; ? = inconclusive; / = no result shown; [ ] = remark or other dose. Only some compounds are listed: those with a hit (about 10% of all), similar ones and a draw of the others. Unless noted, calls follow the shape of the dose curve; as a rule, active = well fitted inhibition curve with a large enough effect; inconclusive = small, poorly fitted or top-dose-only effect; inactive = no such curve, though single readings can be large or run the other way.
SMILES,G9a inh,BAZ2B block,CtBP-E1A blk,JMJD2A Tudor inh,HP1b chromo inh,Six1-Eya2 inh
OC(COCc1ccco1)CN1CCN(C(c2ccccc2)c2ccccc2)CC1 (centres undefined),-159%,35µM*,-16,1.3µM*,28µM*,0
CN1CCN(CC(O)COC(c2ccccc2)c2ccccc2)CC1 (centres undefined),-5%,1%,3,-18%,-4%,12
O=C(CN1CCCC1)OCCCc1ccccc1,-17%[59 µM],-6%,0,-11%,-1%,-2
CC1CCCCN1C(=O)COC(=O)c1ccc2ccccc2n1 (centres undefined),21%[12.7 µM],-2%,0,-8%,45%,5
O=C(NCCc1ccc(F)cc1)C(=O)NCC(c1cccs1)S(=O)(=O)c1ccccc1 (centres undefined),-8%[59 µM],4%,/,-7%,42%,/
N=c1c(S(=O)(=O)c2ccccc2)cc2c(=O)n3ccccc3nc2n1CCCN1CCOCC1,79µM*,4%,-12,-24%,5%,-13
CCOc1ccc2nc(SC3CC(=O)N(c4cccc(OC)c4)C3=O)sc2c1 (centres undefined),10µM*,3%,0,-28%,39%,0
Cc1ccc(S(=O)(=O)NN2C(=O)/C(=C\c3ccc(Cl)cc3)SC2=S)cc1,-10%,-27%,2,-28%,-20%,8
Cc1ccc2oc(=O)c3cc(C(=O)Nc4ccc(C)c(F)c4)sc3c2c1,6%[59 µM],1%,/,5%,33%,/
Oc1c(CN2CCc3ccccc3C2)cc(Cl)c2cccnc12,45µM*,8.9µM*,-89*,25µM*,26%,-93*
Cc1ccccc1-n1c(SCC(=O)c2ccccc2)nnc1-c1ccc(F)cc1,19%[59 µM],?,/,-18%,41%,/
CCOC(=O)c1cc(S(=O)(=O)Nc2ccc(C)cc2Cl)[nH]n1,8.9µM*,79µM*,/,-33%,13%[57 µM],/
O=C(O)CCCN1C(=O)/C(=C/c2cn(-c3ccccc3)nc2-c2cccs2)SC1=S,?,45µM*,-11,14µM*,?,-10
CCC(=O)NCCn1c(C)cc2ccccc21,45µM*,-5%,3,-23%,1%,-10
Cc1ccc2oc3c(c(=O)c2c1)C(c1ccc(O)cc1)N(c1nc(C)c(C)s1)C3=O (centres undefined),12%[59 µM],0%,/,-6%,8%,/
CNc1nc(-c2ccc3c(c2)CCN3C(=O)c2ccccc2F)c(C)s1,35µM*,-15%,-7,-30%,-5%,-4
COc1cc2c(cc1OC)CN(CC(=O)Nc1cccc(C)c1)CC2,6%[59 µM],-5%,-1,11%[57.1 µM],25%,4
COc1ccc(N2CCN(c3ccc(NC(=O)NN)cc3)CC2)cc1,45µM*,-36%,-6,?,-3%,-9
CCOC(=O)c1c(-c2ccccc2)csc1NC(=O)c1cc(-c2cccc(OC)c2)on1,4µM*,-2%,/,6%,-20%,/
Nc1nn(-c2ccccc2)c(N)c1N=Nc1ccccc1,?,40µM*,0,?,?,-28
O=[N+]([O-])c1ccc(S(=O)(=O)N/N=C/c2cccs2)cc1,?,-31%,-3,-19%,?,7
COC(=O)c1ccc(N2C(=O)CC(SCC(=O)Nc3ccc(OC)cc3)C2=O)cc1 (centres undefined),/,0%,-1,-9%,35%,0
Cc1cc(/C=N/NC(=O)C(=O)NCc2ccccn2)c(C)n1-c1cccc(Br)c1,50µM*,50µM*,-12,?,6%,-14
COc1ccc(NC(=O)N/C=C/c2ccc(Cl)cc2)cc1,20µM*,-26%,3,-22%,-3%,23
O=c1oc2cc(OCc3ccc([N+](=O)[O-])cc3)ccc2c2c1CCCC2,9%[59 µM],-7%,3,3%,41%,0
SMILES,G9a inh,BAZ2B block,CtBP-E1A blk,JMJD2A Tudor inh,HP1b chromo inh,Six1-Eya2 inh
CCN1c2ccccc2-c2nc(SCC(=O)Nc3c(C)cc(C)cc3C)ncc2S1(=O)=O,1%[59 µM],4%,/,-5%,2%,/
COc1cccc(N2CCN(C(=O)c3cc(-c4ccc(F)cc4)[nH]c3C)CC2)c1,?,-36%,-1,?,?,-22
NC(=O)c1oc2ccccc2c1NC(=O)C1COc2ccccc2O1 (centres undefined),-46%,-10%,-1,-11%,9%,2
O=C(NCc1ccc(OC(F)(F)F)cc1)C12CN(Cc3ccccc3)CC1C(c1cccc([N+](=O)[O-])c1)=NO2 (centres undefined),?,-12%,-6,-33%,-2%,-8
CCOC(=O)CCSc1nc(N2CCOCC2)c2c(c1C#N)CC(C)(C)OC2,35µM*,8%,10,8%,-22%,1
O=C(Nc1nnc(SCCN2CCOCC2)s1)C1CC(=O)N(c2ccccc2)C1 (centres undefined),45µM*,-1%,-1,-17%,36%,-6
C=CCOc1ccccc1CN1CCCN(C)CC1,8.9µM*,71µM*,/,10µM*,?,8
O=C(/C=C/c1ccc(O)c(O)c1)c1ccc(S(=O)(=O)N2CCCCCC2)cc1,5µM*,35µM*,20,?,40µM*,-10
CCN(CCCNC(=O)c1ccc(Sc2ccc(Cl)cc2)c(NC(C)=O)c1)c1cccc(C)c1,13µM*,?,/,?,?,/
CCN(C(=O)c1sc2nc3n(c(=O)c2c1C)CCCC3)c1ccccc1F,13µM*,-3%,/,-26%,79%,/
Cc1ccc(/C=N/Nc2cccc3cccnc23)c(O)c1,18µM*,0%,-2,?,19%,-1
COc1cc(C(=O)NCC(=O)NC(C)c2ccc(-n3ccnc3)cc2)cc(OC)c1OC (centres undefined),-40%,7%,-4,-8%,2%,-12
C=CCNS(=O)(=O)c1cc2c3c(c1)CCN3C(=O)CC2,-10%,1%,/,?,-7%,2
CCn1c(=O)cc(C(=O)OC)sc1=Nc1ccc(F)c(F)c1,?,-37%,1,?,1%,4
COc1ccc(C2C(C#N)=C(N)Oc3c2oc(CO)cc3=O)cc1 (centres undefined),?,/,0,6%[11.4 µM],54%,-1
O=C(NCc1ccccc1)Nc1ncnc2c1C(c1ccccc1)c1c(ccc3ccccc13)O2 (centres undefined),/,/,/,-27%,/,/
CCN(CC)CCN1C(=O)C(=O)/C(=C(/O)c2ccncc2)C1c1ccccc1 (centres undefined),50µM*,-9%,-5,-18%,12%,0
c1ccc(OCCOCCN2CCN(C(c3ccccc3)c3ccccc3)CC2)cc1,10µM*,50µM*,-14,0.89µM*,?,2
CCOC(=O)C1(C)CCCN(C(=O)c2cccc(C#N)c2)C1 (centres undefined),/,/,-6,/,/,-19
Cc1cccc(-n2c(=S)[nH]c3sc4c(c3c2=O)CCc2ccccc2-4)c1,?,?,3,?,7.1µM*,5
